Measurements published in PubChem BioAssay AID488913 (National Center for Advancing Translational Sciences (NCATS), 2010).
Results filed as inconclusive are left out. A number with no mark means an inactive call. Activity calls are given as the source filed them. The call rests on the fitted dose curve; in most records, active means well fitted inhibition curve with a large enough effect; inconclusive means small, poorly fitted or top-dose-only effect, or effect the other way; inactive means no such curve, though single readings can be large or run the other way.

assay: Confirmation Concentration-Response Assay for lipid storage modulators: for probe SAR; settings: Drosophila S3 cells, BODIPY lipid droplet fluorescence, 18-24 h; series mostly up to 46.1 µM; activity change, negative = lipid storage inhibition: at the top concentration
How it was run: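 Laser-scanning cytometry read BODIPY 493/503 lipid-droplet intensity and its ratio to CellTracker Red cell signal. Beforehand, 5,000 cells/well were exposed 18–24 h at 24 °C to test compound with oleic acid (1 µL, 400 µM). 20 µM Triacsin C defined full inhibition.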

Row | SMILES | Potency | activity change, negative = lipid storage inhibition [%]
1 | CCOc1ccc(CCNC(=O)c2cc3ccccc3n2C)cc1OCC | 7910 nM (active) | –
2 | CC1=C(C(=O)NC2CCCc3c2cnn3-c2ccc(F)cc2F)OCCO1 (stereo unspecified) | 15.8 nM (active) | –
3 | O=C(NC1CCCc2c1cnn2-c1ccc(F)cc1F)c1cnsn1 (stereo unspecified) | 499 nM (active) | –
4 | O=C(NC1CCCc2c1cnn2-c1ccc(F)cc1F)C1CCCCN1 (stereo unspecified) | – | -5.13
5 | O=C(CSc1nnc(NCc2ccccc2)s1)Nc1nc(-c2ccc(F)c(F)c2)cs1 | 1250 nM (active) | –
6 | O=C(Cc1ccccc1)NC1CCCc2c1cnn2-c1ccc(F)cc1F (stereo unspecified) | – | -6.41
